Assay results reported in PubChem BioAssay (Tox21).
Values without a mark were called inactive. Activity calls are given as the source filed them. Calls follow the shape of the dose curve; as a rule, active = well fitted curve in the direction sought with a large enough effect in the repeat runs; inconclusive = weak or mixed curves; inactive = flat fitted curve, though single readings scatter.

Assay: qHTS assay to test for compound auto fluorescence at 535 nm (green) in HEK293 cell free culture (AID 720682)
Details: cell-free medium, green autofluorescence 485/535 nm, stronger effect = higher value; series mostly up to 91.3 µM
Excerpt: U.S. Tox21 Program National Center for Advancing Translational Sciences [NCATS] NIH Chemical Genomics Center [NCGC] U.S. Environmental Protection Agency [EPA] National Institutes of Environmental Health Sciences [NIEHS] National Toxicology Program [NTP] U.S. Food and Drug Administration [FDA] Tox21 Assay Overview: Compound auto fluorescence often interferes with screening of the compound library against various biological targets and signaling pathways. Some of these compounds may have fluorophoric properties. Such properties may interfere with the assay outputs resulting in false positives and/or negatives. To decrease such complications and ensure the compound activities are relevant in terms of biological response, the Tox21 10K compound library was screened for auto fluorescence. From the fluorophores used as reporter signals in our screening assays, the auto fluorescence equivalencies of compounds against three fluorophores have been evaluated: Triamterene, Fluorescein and Rose Bengal sodium for blue, green and red fluorescence, respectively. The fluorescence intensities were measured using Excitation/Emission wavelengths at 405/460nm, 485/535nm and 540/590nm for blue, green and red labels, respectively. This assay includes the green fluorescence data.
Tox21 Assay Protocol Summary: 5 uL of culture medium (DMEM containing 10% FBS) per well was dispensed into black wall/clear bottom 1536-well plates using a Multidrop Combi Dispenser (ThermoFisher Scientific, Waltham, MA). After 23 nL compound or DMSO vehicle was transferred into assay plate by a pintool work station (Kalypsys, San Diego, CA), fluorescence intensities in the assay plates were measured by an Envision (PerkinElmer, Shelton, CT) plate reader using three labels for measuring blue, green and red fluorescence at […] 460, 535 and 590nm respectively.
% is scaled to controls: 0 for no effect and ±100 for the full control effect.

Question: For `CCCCOc1ccc(CC(=O)NO)cc1`, which activity change is on record?
Answer: 0.0033% [at 18.6 µM]

Question: For `N#Cc1c(F)cccc1F`, which outcome is on record?
Answer: inactive

Question: With `Nc1nc(N)c2nc(CNc3ccc(C(=O)N[C@@H](CCC(=O)O)C(=O)O)cc3)cnc2n1` as the compound, how does the outcome read?
Answer: inactive

Question: For `Oc1ccc(Sc2ccc(O)cc2)cc1`, which outcome is on record?
Answer: inactive

Question: With `OCCC1CCCCN1` (stereo not given) as the compound, how does the outcome read?
Answer: inactive

Question: Which outcome does the source give for `CC(Cc1cccc(C(F)(F)F)c1)NCCOC(=O)c1ccccc1` (stereo not given) here?
Answer: inactive

Question: With `Cc1ccccn1` as the compound, how does the outcome read?
Answer: inactive

Question: Which outcome does the source give for `CC(C)(C)c1cc(O)c(C(C)(C)C)cc1O` here?
Answer: inactive

Question: For `NC(=S)N/N=C/c1cccnc1`, which outcome is on record?
Answer: inactive

Question: Which outcome does the source give for `COc1cc(C(C)(C)C)c(O)c(C(C)(C)C)c1` here?
Answer: inactive

Question: For `CCCC[C@H]1CN(CC2CCOCC2)C(=O)OC12CCN(C1(C)CCN(C(=O)c3c(C)ncnc3C)CC1)CC2`, which outcome is on record?
Answer: inactive

Question: Which outcome does the source give for `c1ccc(OCc2ccc(CCCN3CCOCC3)cc2)cc1` here?
Answer: inactive

Question: With `COCCOCCOCCOCCOC` as the compound, how does the outcome read?
Answer: inactive

Question: For `O=C(/C=C/c1ccc(O)c(O)c1)O[C@@H]1C[C@](O)(C(=O)O)C[C@@H](O)[C@H]1O`, which outcome is on record?
Answer: inactive

Question: For `CCOc1cc(OCC)c(C(=O)CCC(=O)O)cc1OCC`, which outcome is on record?
Answer: inactive

Question: For `CN1CCC(=C2c3ccccc3C=Cc3ccccc32)CC1`, which outcome is on record?
Answer: inactive

Question: For `N[C@H]1C(O)O[C@H](CO)[C@H](O)[C@@H]1O` (stereo not given in full), which outcome is on record?
Answer: inactive

Question: With `O=C1[C@H](CC[C@H](O)c2ccc(F)cc2)[C@@H](c2ccc(O)cc2)N1c1ccc(F)cc1` as the compound, how does the outcome read?
Answer: inactive

Question: Which outcome does the source give for `CC(C)(C)C1CCCCC1O` (stereo not given) here?
Answer: inactive

Question: Which outcome does the source give for `CCOc1nc2cccc(C(=O)O)c2n1Cc1ccc(-c2ccccc2-c2nn[nH]n2)cc1` here?
Answer: inactive

Question: With `S=C(S)NCCNC(=S)S` as the compound, how does the outcome read?
Answer: inactive

Question: For `COCCCCCCCCOCCC[Si](C)(O[Si](C)(C)C)O[Si](C)(C)C`, which outcome is on record?
Answer: inactive

Question: Which outcome does the source give for `CCCCOC(=O)/C=C\C(=O)OCCCC` here?
Answer: inactive

Question: Which outcome does the source give for `C=CC(C)(CCC=C(C)C)OC(=O)c1ccccc1` (stereo not given) here?
Answer: inactive

Question: With `Cc1cccc(C(C)(C)C)c1O` as the compound, how does the outcome read?
Answer: inactive

Question: With `CCCCCCOC(=O)CCC` as the compound, how does the outcome read?
Answer: inactive

Question: For `CC1CCc2cc(F)cc3c(=O)c(C(=O)O)cn1c23` (stereo not given), which outcome is on record?
Answer: inactive

Question: Which outcome does the source give for `Cc1ccc(C(C)c2ccc(C)c(C)c2)cc1C` here?
Answer: inactive

Question: For `Cc1cc(C)c(S(=O)(=O)O)cc1N=Nc1cc(S(=O)(=O)O)c2ccccc2c1O`, which outcome is on record?
Answer: inactive

Question: Which activity change does the source give for `CN1CCC(OC(c2ccccc2)c2ccccc2)CC1` here?
Answer: -0.251% [at 18.6 µM]

Question: Which outcome does the source give for `O=C(O)C(c1ccc(Cl)cc1)c1ccc(Cl)cc1` here?
Answer: inactive

Question: With `CCCCCC/C=C/C=O` as the compound, how does the outcome read?
Answer: inactive

Question: Which outcome does the source give for `C=C(C)C(=O)OCCN(C)C` here?
Answer: inactive

Question: For `C=Cc1c(C)c2cc3[nH]c(cc4nc(cc5nc(cc1[nH]2)C(C)=C5CCC(=O)O)C(CCC(=O)O)=C4C)c(C)c3C=C`, which outcome is on record?
Answer: inactive

Question: For `NC(N)=NN=C(/C=C/c1ccc([N+](=O)[O-])o1)/C=C/c1ccc([N+](=O)[O-])o1`, which outcome is on record?
Answer: inactive

Question: For `CC(C)c1cccc(C(C)C)c1NC(=O)NS(=O)(=O)c1cc(C(C)(C)O)co1`, which outcome is on record?
Answer: inactive

Question: With `O=C(O)Cc1cc(I)c(Oc2ccc(O)c(I)c2)c(I)c1` as the compound, how does the outcome read?
Answer: inactive

Question: For `O=C(O)COC(=O)Cc1ccccc1Nc1c(Cl)cccc1Cl`, which activity change is on record?
Answer: 0.0139% [at 18.6 µM]

Question: For `CN(c1nccc(=O)[nH]1)C1CCN(c2nc3ccccc3n2Cc2ccc(F)cc2)CC1`, which outcome is on record?
Answer: inactive

Question: For `NC1CCN(c2nc3c(cc2F)c(=O)c(C(=O)O)cn3-c2ccc(F)cc2F)C1` (stereo not given), which outcome is on record?
Answer: inactive
